Screening results as filed in PubChem BioAssay.
DT40 TDP1 no CPT = qHTS for Inhibitors of human tyrosyl-DNA phosphodiesterase 1 (TDP1): qHTS in cells in absence of CPT. DT40 Tdp1-/- hTDP1 cells, no CPT, ATP luminescence, 48 h. Potency, µM (titrated, usually from 46.2 µM), most hits filed as inhibitors. actives 15% (n = 420,000). AID 686978, 2013; also: nearly all actives have a fitted effect of over 55% in size
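DT40 Tdp1-/-;hTDP1 cells, no CPT (DMSO vehicle only), 400 cells/well; compounds pin-transferred; ≥48 hr, 37 °C; CellTiter-Glo 30 min RT dark, luminescence read.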
HT1080-NT tox = kills 2HG-producing HT-1080-NT fibrosarcoma cells; HT-1080-NT fibrosarcoma viability, CellTiter-Glo ATP luminescence, 48 h; Potency, µM (highest dose often 46.1 µM), actives largely listed as cytotoxic; actives 1.6% (n = 360,000);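 also: NT is the 2HG producing partner of a matched IDH1 knockdown line; nearly all actives have a fitted effect of over 55% in size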
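Viability of the 2HG-overproducing fibrosarcoma line after 48 hours of compound exposure at 37 degrees C was determined by luminescence with CellTiter-Glo, and concentration-effect curves were then fitted and categorized.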
HepG2 viability = kills HepG2 cells in TGF-b inhibitor counter-screen; Potency, µM (titrated, usually from 46.1 µM), hits mostly cytotoxic; AID 588856; actives 0.76% (n = 410,000); HepG2 CAGA-GFP viability, ATP luminescence, 18 h
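CellTiter-Glo luminescence gave cytotoxicity after 18 hours at 37 degrees C. The cells were HepG2 CAGA-GFP in 1% FBS DMEM, stimulated with 500 pg/mL TGF-beta after compound addition. %Activity was normalised to no-cell wells (complete cell-killing) and DMSO (no toxicity), and curves were fitted and classified.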
TGFb inhibitor = TGF-b pathway inhibition; actives 1.2% (n = 410,000); HepG2 CAGA-GFP TGF-b/SMAD3 reporter, GFP fluorescence, 18 h; TGF-beta stimulated, 500 pg/mL final; Potency, µM (titrated, usually from 46.1 µM), hits mostly inhibitors; also: nearly all actives have a fitted effect of over 65% in size
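GFP signal (ex488/em500-530) from TGF-beta-stimulated HEPG2 CAGA-GFP cells, 500 pg/mL final, 18 h at 37 degrees C in DMEM plus 1% FBS, normalized to unstimulated and DMSO-stimulated controls.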
TDP1 cell CPT = DT40-hTDP1 cell growth loss with CPT; chicken DT40 Tdp1-/-;hTDP1 cells + 20 nM CPT, ATP luminescence, 48 h; actives 12% (n = 420,000); Potency, µM (highest dose often 46.2 µM), most hits filed as inhibitors; also: nearly all actives have a fitted effect of over 55% in size
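Cell growth measured by CellTiter-Glo luminescence after a minimum 48 h, 37 C compound exposure with 20 nM CPT in Tdp1-knockout DT40 cells stably expressing hTDP1, seeded 400/well; qHTS titration format.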
HT1080 IDH1KD tx = toxicity to HT-1080 IDH1 knockdown cells (counter line) | actives 2% (n = 360,000) | Potency, µM (top dose mostly 46.1 µM), actives largely listed as cytotoxic | HT-1080 IDH1 knockdown viability, ATP luminescence, 48 h
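After a 2 h attachment period, IDH1KD HT-1080 cells took pin-transferred compound for 48 h at 37 °C; ATP-based luminescence after 10 min room-temperature reagent incubation reported viability.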
Each line names hits and unclear results; the compound was inactive in the other large screens. The list is not random: actives were taken first. Their share in the collection is about 17%. Calls follow the shape of the dose curve; as a rule, active = well fitted curve in the direction sought with a large enough effect; inconclusive = small, poorly fitted or top-dose-only effect, or another doubt; inactive = no such curve, though single readings can be large; an effect the other way counts as inactive or inconclusive.

Cc1nc(N2CCN(c3ccccn3)CC2)c2c(C)c(C(=O)Nc3ccc(F)cc3F)sc2n1	DT40 TDP1 no CPT 13µM, TDP1 cell CPT 16µM
CC(C(O)c1cc(=O)c(OCc2ccccc2)co1)[N+](=O)[O-] (configuration not stated)	DT40 TDP1 no CPT inconclusive, TDP1 cell CPT inconclusive
Cc1nc2ccccc2n1CC(O)COCC1CC=CCC1 (configuration not stated)	DT40 TDP1 no CPT 10.3µM, TGFb inhibitor inconclusive, TDP1 cell CPT 14.6µM
CCCCN(CC)Cc1ccc(CNC(=O)Nc2ccc(F)cc2)o1	DT40 TDP1 no CPT 5.6µM, HT1080-NT tox 10µM, TGFb inhibitor inconclusive, TDP1 cell CPT 4.5µM, HT1080 IDH1KD tx inconclusive
Nc1ccc2c(c1)Cc1cc(N)c(Cl)cc1-2	none
C#CCOCCOCCOCCNc1nc(N2CCN(C(=O)[C@H]([C@@H](C)CC)n3cc([C@@H](N)CC(C)C)nn3)CC2)nc(N2CCN(C(=O)[C@H](Cc3ccc(O)cc3)n3cc([C@@H](N)CC(C)C)nn3)CC2)n1	TGFb inhibitor inconclusive
CCCN(CC(=O)Nc1ccccc1C)C(=O)COc1c(C)cccc1C	TDP1 cell CPT inconclusive
CSc1ncc(Cl)c(C(=O)Nc2ccc(S(=O)(=O)Nc3nccc(C)n3)cc2)n1	DT40 TDP1 no CPT 10µM, HT1080-NT tox inconclusive, TDP1 cell CPT inconclusive, HT1080 IDH1KD tx inconclusive
CO/C=C\C=C/c1nnn(-c2ccc(Cl)cc2)n1	DT40 TDP1 no CPT 23µM, TDP1 cell CPT inconclusive, HT1080 IDH1KD tx inconclusive
CC(C)CC(COCc1ccc(C(F)(F)F)cc1)N1CCN(C(=O)c2ccc(C(F)(F)F)cc2)CCC1=O (configuration not stated)	DT40 TDP1 no CPT inconclusive, HT1080-NT tox inconclusive, TGFb inhibitor inconclusive, TDP1 cell CPT inconclusive, HT1080 IDH1KD tx inconclusive
O=C(NC(=S)N1CCN(C/C=C/c2ccccc2)CC1)c1ccc(Cl)nc1	DT40 TDP1 no CPT 14.6µM, TDP1 cell CPT 23.1µM
C=CCC[C@H](Cc1ccc(F)cc1)C(=O)OC[C@H](Cc1c[nH]c2ccccc12)NC(=O)[C@@H](CC=C)CC(=O)N(CCO)Cc1ccccc1	DT40 TDP1 no CPT inconclusive, HT1080-NT tox inconclusive, TGFb inhibitor inconclusive, TDP1 cell CPT inconclusive, HT1080 IDH1KD tx inconclusive
CN1c2ccccc2C(C)(C)C12CC(c1cccc(S(=O)(=O)N3CCCC3)c1)=NO2 (configuration not stated)	DT40 TDP1 no CPT 16µM, TDP1 cell CPT inconclusive
CC(C)CC(COCc1ccc(Cl)cc1)N1CCN(C(=O)c2cccc(C(F)(F)F)c2)CCC1=O (configuration not stated)	DT40 TDP1 no CPT 21µM, TGFb inhibitor inconclusive, TDP1 cell CPT 16µM
CCc1cccc(C)c1NC(=O)Cn1c(=O)cc(C)c2c(C)nn(-c3cccc(F)c3)c21	none (no result: HT1080-NT tox, HT1080 IDH1KD tx)
CCN(CC)c1ccc(/C=N/n2nnnc2N)c(O)c1	DT40 TDP1 no CPT 16µM, TDP1 cell CPT 15µM
C[C@@H]1CN([C@@H](C)CO)C(=O)CCCn2nncc2CO[C@@H]1CN(C)S(=O)(=O)c1cn(C)cn1	none
CC(NC(=O)c1sc2ccccc2c1Cl)C1CCCO1 (configuration not stated)	DT40 TDP1 no CPT inconclusive, TDP1 cell CPT 21µM
O=C(CCNC(=O)c1ccco1)Nc1ccc(Cl)cc1F	none
CC(=O)N1c2ccc(S(=O)(=O)NCCC(=O)Nc3ccc(C)c(Cl)c3)cc2CC1C (configuration not stated)	DT40 TDP1 no CPT 13µM, TGFb inhibitor inconclusive, TDP1 cell CPT 14.6µM
Cc1c(NC(=O)COc2cccc(Br)c2)c(=O)n(-c2ccccc2)n1C	none
COc1ccc(S(=O)(=O)N2CCOCC2)cc1NC(=O)CSc1n[nH]c(C(C)C)n1	none
COC(=O)N/N=C/c1ccccc1OCCOc1ccc(OC)cc1	DT40 TDP1 no CPT 16.4µM, HT1080-NT tox inconclusive
